KDM5B inhibitor: inhibitors of human KDM5B histone demethylase; KDM5B demethylase, FDH-coupled NADH fluorescence (FDH is formaldehyde dehydrogenase); 220,000 tested, 2.6% active; AID 1347165; Q9UGL1; Potency, µM (highest dose often 57.7 µM), usual class: inhibitors; further: potency means the concentration at half of the fitted maximal effect; 0% is about no effect; nearly all actives have a fitted effect of over 70% in size
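Compound dilutions met 200 nM (final) KDM5BΔAP for 10 min at room temperature before substrate addition. The substrate mix held 12.5 µM H3K4me3 with cofactors 25 µM α-ketoglutarate and 50 µM Fe²⁺. NADH signal gain over 30 min defined activity.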
IP6K1 inh: inhibitors of human IP6K1. IP6K1 kinase, ADP-Glo luminescence, 2 h; active compounds read low. activity change, % (series mostly up to about 58 µM). 140,000 tested, 0.81% active; in the data active means activity change below about -25%; further: on the % scale 0 is the no-effect control and ±100 the full control effect
Target sequence (Q92551 whole entry, looked up): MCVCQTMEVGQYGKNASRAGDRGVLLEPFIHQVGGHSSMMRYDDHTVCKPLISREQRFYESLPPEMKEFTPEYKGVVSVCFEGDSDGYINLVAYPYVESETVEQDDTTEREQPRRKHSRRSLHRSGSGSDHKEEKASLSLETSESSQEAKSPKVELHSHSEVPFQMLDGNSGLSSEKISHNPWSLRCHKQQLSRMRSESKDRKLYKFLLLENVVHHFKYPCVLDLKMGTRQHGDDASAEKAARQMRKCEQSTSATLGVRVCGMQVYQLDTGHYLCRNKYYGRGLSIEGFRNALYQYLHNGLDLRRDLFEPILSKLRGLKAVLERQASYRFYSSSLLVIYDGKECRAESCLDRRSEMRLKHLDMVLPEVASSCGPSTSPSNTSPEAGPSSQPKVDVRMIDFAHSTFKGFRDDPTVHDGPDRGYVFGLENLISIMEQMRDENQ
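ADP-Glo luminescence measures ADP made by human IP6K1 during a 2 h RT reaction with ATP/IP6 (mix at 1.3 mM/130 uM); top library doses 57.5 and 19.1 uM final.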
SNCA expr inh: inhibitors of alpha-synuclein (SNCA) gene expression. HEK-293 SNCA-luciferase knock-in, luminescence, 24 h. Potency, µM (highest dose often 57.2 µM), without a hit: top-dose activity change, negative = inhibition, hits mostly inhibitors. 140,000 tested, 0.17% active;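 further: potency means the concentration at half of the fitted maximal effect; plate controls were DMSO cells for no effect and cell-free wells for full effect; nearly all actives have a fitted effect of over 45% in size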
HEK293 viab: counter-screen for SNCA expression inhibitors: cell viability; Potency, µM (series often up to 57.1 µM), for inactives: at the highest dose activity change, negative = cytotoxicity, most hits filed as cytotoxic; HEK-293-SNCA-luc viability, GF-AFC fluorescence, 24 h; 150,000 tested, 0.12% active;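 further: potency means the concentration at half of the fitted maximal effect; 0% = DMSO-treated cells and -100% = medium-only wells without cells; nearly all actives have a fitted effect of over 30% in size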
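Cytotoxicity counterscreen: after 24 h compound treatment of genome-edited SNCA-luciferase HEK-293 cells, live-cell protease substrate GF-AFC read by fluorescence after 30 min; activity scaled between DMSO (0%) and medium-only (-100%), curves Hill-fitted.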
* = called active by the depositor; i = inactive; ? = inconclusive; . = no result given; [ ] = another dose, or the depositor's remark. Compounds with a hit are over-represented: about 3% of the library has one in this group of screens. Unless noted, the call rests on the fitted dose curve; in most records, active means well fitted curve in the direction sought with a large enough effect; inconclusive means small, poorly fitted or top-dose-only effect, or another doubt; inactive means no such curve, though single readings can be large; an effect the other way counts as inactive or inconclusive.

SMILES	KDM5B inhibitor	IP6K1 inh	SNCA expr inh	HEK293 viab
Cc1noc(-c2ccn3c(CNC(=O)c4nccc5ccccc45)nnc3c2)n1	32µM*	7	30%	-3%
Cc1ccc(C(=O)Nc2cc3c(cc2C(=O)c2ccccc2)OCCO3)cc1	i	.	.	.
CCNc1ncnc2sc3c(c12)CCN(Cc1ccc[nH]1)C3	28µM*	-3	?	-21%
Cc1ccc(-c2ccc3nnc(CNC(=O)c4nccc5ccccc45)n3n2)cc1	32µM*	-7	17%	-9%
CC(=O)N[C@H]1CO[C@H]2[C@@H]1OC[C@@H]2Nc1nccc(-c2cccc(F)c2)n1	35µM*	-8	?	3%[87.6 µM]
CCOCC1(C)COc2ccc(C(=O)Nc3cccc(Cl)c3)cc2N1 (stereo not given)	?	13	-35%[87.6 µM]	?
O=C(c1ccsc1)N1CCC(Nc2cccnc2)C1 (stereo not given)	13µM*	5	-25%	-17%
O=C(NCc1ccco1)c1ccc2c(c1)CC(=O)N2Cc1cccc(F)c1	i	-13	27%	5%
N#Cc1ccccc1CN1CCCCCCNC(=O)[C@@H]2C[C@@H](C(=O)N3CCc4ccccc4C3)C[C@@H]21	20µM*	-5	?	?
COCCNC(=O)c1ccc2c(c1)N(C)C(CC(=O)N(C)C(C)C)CO2 (stereo not given)	28µM*	-10	24%	2%
COc1cncc(N2C[C@H]3[C@H](C2)[S+](=O)([O-])C(C)(C)C(=O)N3Cc2ccccc2)c1	7.1µM*	-5	?	-9%[87.6 µM]
CCOCC(=O)N1CCC2(CC1)C(OC)C(=O)N2CC1CC1 (stereo not given)	.	2	26%	4%
CN1Cc2c(cc(N3CCOCC3)nc2-c2cccc(N[S+](C)(=O)[O-])c2)C1=O	35µM*	20	107%[87.6 µM]	9%[87.6 µM]
O=C(Nc1ccc(Cl)cc1)c1nc2c(o1)CCN(Cc1cc(F)ccc1F)CC2	32µM*	-2	1%[87.6 µM]	-12%[87.6 µM]
O=C(Nc1ccccc1)N1CCN(c2nccc(Nc3ccccc3F)n2)CC1	.	-1	-23%	-18%[12.5 µM]
CN(C)CCNC(=O)c1nc2nc(-c3ccccc3)c(-c3cccc(Cl)c3)cc2n1C	i	9	?	?
O=c1cc(-c2cccnc2)nc(-c2ccc(CN3CC[C@@H](O)C3)cc2)[nH]1	i	9	-24%	-9%
COc1ccccc1-c1cccc(CN2CCCC(C(=O)N3CCN(Cc4ccccc4)CC3)C2)c1 (stereo not given)	.	-10	-5%	-10%
CC(C)c1ccccc1NC(=O)/C=C/c1cccs1	i	.	.	.
CC(C)n1cc2cc(C(=O)NCc3cccnc3)sc2c1	25µM*	2	-15%	3%
COCC(=O)Nc1nc2c(s1)C[C@@H]1[C@](C)(CO)[C@H](O)CC[C@@]1(C)[C@@H]2CC(=O)NCc1ccc(OC)cc1	i	1	10%	-1%
O=C(NCc1cccc(C(F)(F)F)c1)c1ccc2nnc(C3CCCC3)n2c1	.	-4	25%	-3%
Cc1cccc(N2CCN(c3cc(C(=O)O)c4cc(NC(=O)c5ccccc5)ccc4n3)CC2)c1	i	.	.	.
O=C(NCCc1ccccc1F)C1CCN(c2nccc(Nc3ccccc3F)n2)CC1	.	2	-6%	-15%
CCOc1ccc(-c2cc3c(=O)n(CCNC(=O)c4cccc(N(C)C)c4)ccn3n2)cc1	32µM*	-10	94%	-6%
SMILES	KDM5B inhibitor	IP6K1 inh	SNCA expr inh	HEK293 viab
O=C(NCc1ccc(Cl)nc1)c1cnn2c1CN(C(=O)c1ccccc1)CC2	i	16	0%	-4%
COc1cccc(-c2cn3cc(C(=O)Nc4ccc(C)cc4)nc3s2)c1	.	9	28%	0%
CC(NC(=O)c1cccc(C#N)c1)C(=O)N1CCN(c2ccccn2)CC1 (stereo not given)	25µM*	1	2%	-2%
COCCN1Cc2nc(-c3ccc(OC)c(F)c3)ccc2OCC1=O	40µM*	-3	18%[87.6 µM]	1%[87.6 µM]
O=C(COc1ccc(F)cc1)N1CCCCCC1c1nnc(-c2ccccc2)o1 (stereo not given)	.	-11	6%	-6%
O=C(NCc1nnc2ccc(-c3ccc(Cl)cc3)nn12)c1cccc(Cl)c1	22µM*	4	0%	-8%
Fc1ccc(CN2CCOC[C@H]2c2ncc(-c3ccc(F)cc3F)[nH]2)cc1	i	10	-11%[87.6 µM]	-5%[87.6 µM]
NC(N)=Nc1nc(=O)c2ccccc2s1	i	.	.	.
O=C(Nc1ccccc1)c1ccc2c(c1)OCCN(c1ccccc1)C2	28µM*	1	77%[87.6 µM]	-26%[87.6 µM]
Cc1noc(-c2ccn3c(CNC(=O)c4ccc(F)c(Cl)c4)nnc3c2)n1	25µM*	18	3%	0%
Cc1ccc2nc(C(=O)N3CCN(c4cccc(Cl)c4)CC3)cn2c1	i	.	.	.
CCN(Cc1ccncc1)C(=O)c1cc(-c2cnn(CC)c2)nc2cc(C)ccc12	28µM*	2	3%	-13%
COc1ccc(NC(=O)N2CCc3c(C(=O)Nc4ccc5c(c4)OCO5)cccc32)cc1	22µM*	-6	7.9µM*	18%
Cn1nc(C2CCCN2)c2c(C(=O)N3CCOCC3)cc(C3CC3)nc21 (stereo not given)	?	5	0%	0%
CNC(=O)c1cc(-c2cccc(OC)c2OC)cc2c1OCCN2Cc1cccnc1	32µM*	-20	-14%[87.6 µM]	-8%[87.6 µM]
COCCNC(=O)Cc1c[nH]c2ncc(-c3ccc(OC)cc3)cc12	35µM*	5	24%[87.6 µM]	8%[87.6 µM]
Cc1ccc(C(=O)NCc2nnc3cc(-c4nc(C5CC5)no4)ccn23)cc1	?	-2	-6%	-3%
Cc1cc(=O)[nH]c(NCCNc2nccc(-c3cccnc3)n2)n1	32µM*	26	1%	2%
CCOc1ccc(NC(=O)c2cc(=O)c3cc(C)ccc3o2)cc1	i	.	.	.
O=C1NCC2(CCN(c3nccc(CCC(F)(F)F)n3)CC2)O1	20µM*	-7	-10%	0%
COc1ccc(NC(=O)N2CCc3c(C(=O)NCCCN4CCCC4=O)cccc32)cc1	i	5	10µM*	16%
Cc1nc2cnccn2c1C(=O)NCc1cccc(F)c1	.	-4	.	.
COc1ccc(F)cc1-c1ccc(C(=O)NCCCn2ccnc2C(C)C)cn1	28µM*	7	-15%	-3%
Cc1ccc(-c2ccc3nnc(CNC(=O)c4cc(F)ccc4Cl)n3n2)cc1	13µM*	-14	1%	-6%
COc1cccc(CN2CCCCCCNC(=O)[C@@H]3CCC[C@@H]32)c1	?	-5	4%	-4%
O=C1c2cnc(-c3cc4ccccc4o3)nc2OCCN1c1ccccc1	22µM*	-17	?	-6%[87.6 µM]
CCC(=O)Nc1ccc(-c2c(-c3ccc(C)cc3)nn(-c3ccc(F)cc3)c2OC(C)=O)cc1	?	-8	2%	-7%
Cc1ccc(N2CC(c3noc(-c4ccc5c(c4)OCO5)n3)CC2=O)cc1 (stereo not given)	32µM*	13	18%	8%
O=C(c1nc(-c2cccc(C(F)(F)F)c2)c2cnccn12)N1CCCC1	32µM*	11	-9%	6%
